The target in experiment [1] is Sphingosine kinase 1 (Homo sapiens) (UniProt Q9NYA1). To be noted: at 1 µM.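 Note: mean SPHK1 inhibition value reported from the GSK PKIS kinase panel screen.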
The target of experiment [2] is T1, Sphingosine kinase 2 (Homo sapiens) (UniProt Q9NRA0).
T1 sequence (whole entry): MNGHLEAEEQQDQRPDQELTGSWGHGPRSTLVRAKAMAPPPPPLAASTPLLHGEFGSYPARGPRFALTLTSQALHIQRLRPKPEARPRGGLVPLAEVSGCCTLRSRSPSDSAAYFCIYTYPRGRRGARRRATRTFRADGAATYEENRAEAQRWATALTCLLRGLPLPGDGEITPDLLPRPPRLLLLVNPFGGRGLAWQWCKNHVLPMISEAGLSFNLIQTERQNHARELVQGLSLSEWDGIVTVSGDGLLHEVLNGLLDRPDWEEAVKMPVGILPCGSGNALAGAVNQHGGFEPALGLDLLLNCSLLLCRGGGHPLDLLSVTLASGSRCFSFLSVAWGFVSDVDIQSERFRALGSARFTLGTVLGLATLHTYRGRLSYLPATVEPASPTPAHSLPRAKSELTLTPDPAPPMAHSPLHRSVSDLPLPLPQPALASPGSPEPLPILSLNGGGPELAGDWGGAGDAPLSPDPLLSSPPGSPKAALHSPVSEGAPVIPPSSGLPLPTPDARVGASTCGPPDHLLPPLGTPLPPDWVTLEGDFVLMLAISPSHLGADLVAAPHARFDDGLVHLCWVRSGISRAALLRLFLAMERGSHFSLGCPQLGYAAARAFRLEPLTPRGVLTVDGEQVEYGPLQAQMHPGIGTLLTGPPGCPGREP
To be noted: at 0.1 µM.

Experiment [3] addresses T1, Sphingosine kinase 2 (Homo sapiens). To be noted: at 1 µM.
Experiment [4] addresses Casein kinase II subunit alpha (Homo sapiens) (UniProt P68400). To be noted: at 0.1 µM.
Experiment [5] shares this target. To be noted: at 1 µM.
For experiment [6], the target named is T2, Inhibitor of nuclear factor kappa-B kinase subunit alpha (Homo sapiens) (UniProt O15111).
T2 sequence (whole entry): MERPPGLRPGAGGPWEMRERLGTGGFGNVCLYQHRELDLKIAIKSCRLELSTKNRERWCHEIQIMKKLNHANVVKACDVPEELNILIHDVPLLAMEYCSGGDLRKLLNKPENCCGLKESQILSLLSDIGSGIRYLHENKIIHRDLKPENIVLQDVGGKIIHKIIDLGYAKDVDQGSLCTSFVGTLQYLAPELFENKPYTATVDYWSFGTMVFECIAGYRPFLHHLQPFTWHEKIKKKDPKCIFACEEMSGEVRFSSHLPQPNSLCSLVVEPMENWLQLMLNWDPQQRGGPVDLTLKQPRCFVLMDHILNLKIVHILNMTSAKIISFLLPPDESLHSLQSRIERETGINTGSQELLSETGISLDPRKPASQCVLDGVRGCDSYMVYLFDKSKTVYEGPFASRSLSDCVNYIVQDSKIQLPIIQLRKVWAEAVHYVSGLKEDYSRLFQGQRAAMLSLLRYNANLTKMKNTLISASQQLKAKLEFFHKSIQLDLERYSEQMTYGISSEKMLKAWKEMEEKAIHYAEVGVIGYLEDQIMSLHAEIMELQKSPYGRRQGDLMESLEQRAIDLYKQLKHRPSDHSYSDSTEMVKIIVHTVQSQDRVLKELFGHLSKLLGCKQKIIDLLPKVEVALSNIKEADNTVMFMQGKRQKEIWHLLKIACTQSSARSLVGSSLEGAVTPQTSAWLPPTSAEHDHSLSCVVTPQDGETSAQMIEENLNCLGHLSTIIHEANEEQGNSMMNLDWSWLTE
To be noted: at 0.1 µM.

Experiment [7] concerns the target T2, Inhibitor of nuclear factor kappa-B kinase subunit alpha (Homo sapiens). To be noted: at 1 µM.
Experiment [8] deals with T3, Inhibitor of nuclear factor kappa-B kinase subunit beta (Homo sapiens) (UniProt O14920).
T3 sequence (whole entry): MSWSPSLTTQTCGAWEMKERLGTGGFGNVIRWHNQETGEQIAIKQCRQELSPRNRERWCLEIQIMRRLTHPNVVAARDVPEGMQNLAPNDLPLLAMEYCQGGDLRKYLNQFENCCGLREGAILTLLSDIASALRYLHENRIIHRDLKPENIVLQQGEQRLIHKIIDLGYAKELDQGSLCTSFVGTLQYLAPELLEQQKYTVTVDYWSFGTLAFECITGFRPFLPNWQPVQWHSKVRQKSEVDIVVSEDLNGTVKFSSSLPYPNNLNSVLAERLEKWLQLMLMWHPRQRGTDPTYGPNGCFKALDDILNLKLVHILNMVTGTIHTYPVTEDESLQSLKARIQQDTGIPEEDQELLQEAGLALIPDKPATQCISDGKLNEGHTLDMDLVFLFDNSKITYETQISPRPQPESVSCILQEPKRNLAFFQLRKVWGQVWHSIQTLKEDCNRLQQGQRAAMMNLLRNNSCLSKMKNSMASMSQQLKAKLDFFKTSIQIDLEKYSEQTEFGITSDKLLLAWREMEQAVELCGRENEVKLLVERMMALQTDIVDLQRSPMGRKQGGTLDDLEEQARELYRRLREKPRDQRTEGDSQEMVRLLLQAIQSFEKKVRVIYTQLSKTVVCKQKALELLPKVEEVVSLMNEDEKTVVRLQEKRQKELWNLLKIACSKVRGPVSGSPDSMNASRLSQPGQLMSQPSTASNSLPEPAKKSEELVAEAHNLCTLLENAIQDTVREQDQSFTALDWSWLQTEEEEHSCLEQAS
To be noted: at 0.1 µM.

The target in experiment [9] is T3, Inhibitor of nuclear factor kappa-B kinase subunit beta (Homo sapiens). To be noted: at 1 µM.
The target in experiment [10] is T4, Inhibitor of nuclear factor kappa-B kinase subunit epsilon (Homo sapiens) (UniProt Q14164).
T4 sequence (whole entry): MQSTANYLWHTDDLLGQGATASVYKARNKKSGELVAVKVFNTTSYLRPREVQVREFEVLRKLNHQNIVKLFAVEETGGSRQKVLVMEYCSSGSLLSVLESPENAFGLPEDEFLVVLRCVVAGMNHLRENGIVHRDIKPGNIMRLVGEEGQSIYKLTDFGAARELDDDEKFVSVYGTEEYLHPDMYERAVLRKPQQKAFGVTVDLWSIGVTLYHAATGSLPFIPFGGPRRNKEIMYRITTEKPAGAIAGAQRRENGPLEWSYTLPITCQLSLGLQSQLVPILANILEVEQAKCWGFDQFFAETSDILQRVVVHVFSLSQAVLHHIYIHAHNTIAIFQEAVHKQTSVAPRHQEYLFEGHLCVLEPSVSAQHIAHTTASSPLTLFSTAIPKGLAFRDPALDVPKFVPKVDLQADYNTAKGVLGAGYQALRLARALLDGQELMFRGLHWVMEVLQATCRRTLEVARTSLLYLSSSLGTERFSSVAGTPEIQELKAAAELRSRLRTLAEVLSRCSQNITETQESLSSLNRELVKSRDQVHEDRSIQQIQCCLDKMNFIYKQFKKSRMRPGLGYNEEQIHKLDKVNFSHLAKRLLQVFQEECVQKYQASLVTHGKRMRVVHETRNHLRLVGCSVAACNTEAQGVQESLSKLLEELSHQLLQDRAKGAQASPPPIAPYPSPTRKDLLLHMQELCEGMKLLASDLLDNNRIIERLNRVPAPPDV
To be noted: at 0.1 µM.

Experiment [11] deals with T4, Inhibitor of nuclear factor kappa-B kinase subunit epsilon (Homo sapiens). To be noted: at 1 µM.
Experiment [12] concerns the target T5, Serine/threonine-protein kinase Nek1 (Homo sapiens) (UniProt Q96PY6).
T5 sequence (whole entry): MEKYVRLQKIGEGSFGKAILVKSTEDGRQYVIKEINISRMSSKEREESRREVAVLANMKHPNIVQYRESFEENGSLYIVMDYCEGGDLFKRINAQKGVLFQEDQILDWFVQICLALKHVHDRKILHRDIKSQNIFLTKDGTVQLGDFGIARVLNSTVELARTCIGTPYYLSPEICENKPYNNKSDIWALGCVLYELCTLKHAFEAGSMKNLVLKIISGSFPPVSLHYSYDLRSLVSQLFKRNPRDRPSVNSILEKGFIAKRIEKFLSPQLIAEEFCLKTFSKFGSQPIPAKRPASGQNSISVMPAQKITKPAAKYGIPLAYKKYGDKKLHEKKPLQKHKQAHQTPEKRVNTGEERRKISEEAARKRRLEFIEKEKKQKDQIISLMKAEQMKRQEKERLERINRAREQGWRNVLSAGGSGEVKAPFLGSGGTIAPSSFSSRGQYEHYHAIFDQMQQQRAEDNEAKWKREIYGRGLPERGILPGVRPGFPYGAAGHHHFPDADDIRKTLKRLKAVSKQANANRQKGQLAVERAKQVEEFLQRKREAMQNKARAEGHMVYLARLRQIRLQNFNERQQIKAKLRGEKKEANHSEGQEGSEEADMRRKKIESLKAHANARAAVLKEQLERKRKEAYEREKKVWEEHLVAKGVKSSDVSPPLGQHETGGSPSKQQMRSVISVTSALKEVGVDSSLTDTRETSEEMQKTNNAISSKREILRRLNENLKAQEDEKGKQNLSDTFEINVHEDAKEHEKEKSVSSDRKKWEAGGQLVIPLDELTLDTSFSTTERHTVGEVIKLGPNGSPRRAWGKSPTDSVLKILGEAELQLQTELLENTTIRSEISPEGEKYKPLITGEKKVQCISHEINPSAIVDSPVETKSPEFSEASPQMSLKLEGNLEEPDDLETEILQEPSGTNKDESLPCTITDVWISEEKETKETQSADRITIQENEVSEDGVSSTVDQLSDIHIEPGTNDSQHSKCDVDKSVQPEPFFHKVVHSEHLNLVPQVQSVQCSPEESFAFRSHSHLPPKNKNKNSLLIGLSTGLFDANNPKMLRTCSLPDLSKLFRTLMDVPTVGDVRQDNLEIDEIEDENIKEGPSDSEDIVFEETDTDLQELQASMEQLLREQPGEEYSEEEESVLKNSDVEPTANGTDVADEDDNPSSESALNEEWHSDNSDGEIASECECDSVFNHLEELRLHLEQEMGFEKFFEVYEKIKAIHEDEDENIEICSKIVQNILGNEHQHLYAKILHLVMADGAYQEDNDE
To be noted: at 0.1 µM.

In experiment [13] the target is T5, Serine/threonine-protein kinase Nek1 (Homo sapiens). To be noted: at 1 µM.
For experiment [14], the target named is T6, Serine/threonine-protein kinase Nek2 (Homo sapiens) (UniProt P51955).
T6 sequence (whole entry): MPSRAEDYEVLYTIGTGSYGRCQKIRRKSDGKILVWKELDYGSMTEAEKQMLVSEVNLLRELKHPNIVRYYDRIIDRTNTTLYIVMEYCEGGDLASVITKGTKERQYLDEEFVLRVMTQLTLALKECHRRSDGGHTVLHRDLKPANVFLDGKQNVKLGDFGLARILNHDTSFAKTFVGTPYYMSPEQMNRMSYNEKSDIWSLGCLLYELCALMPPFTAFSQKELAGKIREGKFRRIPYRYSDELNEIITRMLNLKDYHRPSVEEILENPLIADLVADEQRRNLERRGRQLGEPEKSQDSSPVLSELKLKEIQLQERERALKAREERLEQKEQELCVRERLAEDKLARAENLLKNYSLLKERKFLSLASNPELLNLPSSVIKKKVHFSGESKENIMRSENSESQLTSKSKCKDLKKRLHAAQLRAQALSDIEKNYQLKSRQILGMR
To be noted: at 0.1 µM.

The target of experiment [15] is T6, Serine/threonine-protein kinase Nek2 (Homo sapiens). To be noted: at 1 µM.
Experiment [16] deals with Serine/threonine-protein kinase Nek6 (Homo sapiens) (UniProt Q9HC98). To be noted: at 0.1 µM.
Chain of Serine/threonine-protein kinase Nek6 (Homo sapiens) (Q9HC98 whole entry): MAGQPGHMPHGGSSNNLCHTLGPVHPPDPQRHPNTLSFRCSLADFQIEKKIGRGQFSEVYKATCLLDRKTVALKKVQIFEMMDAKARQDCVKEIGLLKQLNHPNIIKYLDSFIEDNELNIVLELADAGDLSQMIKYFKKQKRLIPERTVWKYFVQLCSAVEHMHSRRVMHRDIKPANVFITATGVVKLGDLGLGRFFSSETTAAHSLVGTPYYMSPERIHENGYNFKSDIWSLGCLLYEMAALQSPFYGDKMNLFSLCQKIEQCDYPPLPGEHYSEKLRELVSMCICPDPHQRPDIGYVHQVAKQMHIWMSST
Experiment [17] has the same target. To be noted: at 1 µM.
Experiment [18] concerns the target Serine/threonine-protein kinase Nek7 (Homo sapiens) (UniProt Q8TDX7). To be noted: at 0.1 µM.
Experiment [19] has the same target. To be noted: at 1 µM.
Experiment [20] deals with T7, Serine/threonine-protein kinase Nek9 (Homo sapiens) (UniProt Q8TD19).
T7 sequence (whole entry): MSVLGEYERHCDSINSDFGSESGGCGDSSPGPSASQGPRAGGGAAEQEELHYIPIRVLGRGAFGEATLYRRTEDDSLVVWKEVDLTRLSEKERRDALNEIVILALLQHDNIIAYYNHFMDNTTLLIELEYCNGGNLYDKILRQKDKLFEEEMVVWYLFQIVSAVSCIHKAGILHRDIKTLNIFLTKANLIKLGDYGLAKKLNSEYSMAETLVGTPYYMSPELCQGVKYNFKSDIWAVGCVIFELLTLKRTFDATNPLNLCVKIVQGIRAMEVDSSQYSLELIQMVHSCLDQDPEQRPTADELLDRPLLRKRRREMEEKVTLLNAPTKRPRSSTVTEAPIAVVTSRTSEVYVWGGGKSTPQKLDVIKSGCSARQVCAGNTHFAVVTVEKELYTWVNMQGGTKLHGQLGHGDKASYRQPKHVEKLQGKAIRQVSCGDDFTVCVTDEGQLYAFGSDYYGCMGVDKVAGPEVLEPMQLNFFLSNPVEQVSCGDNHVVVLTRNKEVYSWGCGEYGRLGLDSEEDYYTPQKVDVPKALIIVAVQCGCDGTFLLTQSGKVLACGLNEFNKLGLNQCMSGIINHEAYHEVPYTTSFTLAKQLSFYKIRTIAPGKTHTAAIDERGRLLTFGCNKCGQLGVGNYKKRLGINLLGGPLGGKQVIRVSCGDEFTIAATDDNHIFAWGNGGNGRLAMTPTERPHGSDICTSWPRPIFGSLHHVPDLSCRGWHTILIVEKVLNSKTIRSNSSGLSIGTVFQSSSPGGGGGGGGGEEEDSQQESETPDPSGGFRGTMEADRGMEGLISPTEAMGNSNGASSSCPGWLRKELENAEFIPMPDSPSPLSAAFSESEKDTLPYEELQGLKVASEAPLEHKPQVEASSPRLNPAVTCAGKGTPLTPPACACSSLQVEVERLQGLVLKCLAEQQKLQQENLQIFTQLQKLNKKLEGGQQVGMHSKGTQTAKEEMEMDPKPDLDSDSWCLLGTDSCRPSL
To be noted: at 0.1 µM.

SMILES strings stand for the structures.

For orientation: inhibition means the change of the read-out against control, counted positive when it falls.

Chain of Casein kinase II subunit alpha (Homo sapiens) (P68400 whole entry, looked up): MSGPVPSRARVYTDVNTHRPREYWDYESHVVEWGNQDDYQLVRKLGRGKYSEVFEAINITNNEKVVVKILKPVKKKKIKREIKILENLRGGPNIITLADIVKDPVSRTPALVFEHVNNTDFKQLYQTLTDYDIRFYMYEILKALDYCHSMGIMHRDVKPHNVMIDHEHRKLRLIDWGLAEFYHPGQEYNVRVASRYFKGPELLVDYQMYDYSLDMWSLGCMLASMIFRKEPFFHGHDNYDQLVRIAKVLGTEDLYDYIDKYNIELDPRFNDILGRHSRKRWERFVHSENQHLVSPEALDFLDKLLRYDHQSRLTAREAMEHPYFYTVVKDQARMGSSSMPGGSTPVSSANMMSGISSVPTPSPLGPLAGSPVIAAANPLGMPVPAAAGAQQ
Chain of Serine/threonine-protein kinase Nek7 (Homo sapiens) (Q8TDX7 whole entry, looked up): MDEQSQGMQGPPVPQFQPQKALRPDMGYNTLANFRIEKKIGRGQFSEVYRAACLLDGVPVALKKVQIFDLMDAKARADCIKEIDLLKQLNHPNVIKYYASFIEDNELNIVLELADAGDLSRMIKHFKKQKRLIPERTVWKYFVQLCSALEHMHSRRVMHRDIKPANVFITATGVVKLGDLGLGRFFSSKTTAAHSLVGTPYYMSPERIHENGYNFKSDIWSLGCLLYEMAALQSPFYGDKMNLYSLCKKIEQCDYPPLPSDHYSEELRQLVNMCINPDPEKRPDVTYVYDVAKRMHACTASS
Chain of Sphingosine kinase 1 (Homo sapiens) (Q9NYA1 whole entry): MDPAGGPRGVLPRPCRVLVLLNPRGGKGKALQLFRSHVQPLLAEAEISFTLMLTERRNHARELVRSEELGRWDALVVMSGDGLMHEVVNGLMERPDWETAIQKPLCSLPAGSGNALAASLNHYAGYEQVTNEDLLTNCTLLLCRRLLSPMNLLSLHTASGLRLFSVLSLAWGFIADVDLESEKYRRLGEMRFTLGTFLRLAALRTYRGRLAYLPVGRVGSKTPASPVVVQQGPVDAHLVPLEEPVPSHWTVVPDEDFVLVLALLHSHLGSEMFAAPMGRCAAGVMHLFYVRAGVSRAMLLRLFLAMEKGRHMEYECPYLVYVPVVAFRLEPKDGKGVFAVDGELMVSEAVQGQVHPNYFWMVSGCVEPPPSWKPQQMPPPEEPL

On to `c1ccc(-c2nc3n(c2-c2ccc4c(c2)OCO4)CCC3)nc1`, for which the inhibition in experiment [1] was 0.44%; in experiment [2] it was -0.36%; in experiment [3], 0%; in [4] it was 0.8%; in [5], 1.12%; in [6], 0.69%. The inhibition in [7] was -5.83%; in experiment [8] it was 3.06%; in experiment [9], -0.72%; in experiment [10], 1.33%; in experiment [11] it was 1.63%; in experiment [12], 2.25%. The inhibition is 1.34% in experiment [13]; 2.03% in [14]; 3.36% in [15]; 1.4% in [16]; -0.68% in experiment [17]; 4.7% in [18]. Moreover, the values for the inhibition in experiment [19] and in experiment [20] were 3.16% and 4.73%, respectively.

These data come from ChEMBL document CHEMBL1961873, “Compounds: GSK PKIS; Assays: Nanosyn kinase panel” (2012).
